According to PubChem BioAssay (NCI):
The panel holds about 83,000 compounds, 20% with a hit somewhere; the sample as a whole holds those more often.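 Negative percent growth values reflect cell death: -40 means 40% of the cells present at the start died, and -100 means all died.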 Activity calls are given as the source filed them. Rule for the calls: active = growth percent below 10; inactive = the rest.

Each compound was assayed on MDA-MB-468 breast (assay: NCI-60 one-dose screen, 48 h (100 = growth as untreated, 0 = no growth, -100 = all killed)). Conditions: 10 µM unless noted.

SMILES | growth
COc1cc(-c2nc(-c3ccccc3)c(-c3ccccc3)[nH]2)cc(OC)c1O | -49.2% (active)
Cc1ccc2c(c1)c(-c1nc(-c3c[nH]c4ncccc34)cs1)cn2C | -2.68% (active)
O=C1c2cccc3cc([N+](=O)[O-])cc(c23)C(=O)N1CCN1CCCC1 | -53.4% (active)
